High-throughput results: PubChem, National Center for Advancing Translational Sciences (NCATS)
Compounds with a hit are over-represented: about 0.87% of the library has one in this group of screens.
APE1 inh – qHTS Assay for Inhibitors of the Human Apurinic/apyrimidinic Endonuclease 1 (APE1). recombinant APE1, TAMRA/BHQ-2 abasic DNA cleavage fluorescence. Potency, µM (highest dose often 65.8 µM), inactives show at the top dose activity change, negative = inhibition, actives largely listed as inhibitors. DNA repair nuclease/redox regulator APEX1 (Homo sapiens), P27695. actives 0.35% (n = 350,000);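 also: plate controls were vehicle for no effect and reference inhibitor for full effect; nearly all actives have a fitted effect of over 55% in size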
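Compound pre-exposure to 0.75 nM APE1, 15 min at ambient temperature. Reaction initiated with 50 nM TAMRA/BHQ-2 THF substrate, read immediately in kinetic mode, 525 nm excitation, 598 nm emission.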
WRN inhibitor – qHTS for Inhibitors of WRN Helicase. AID 651768, 2012. Bifunctional 3'-5' exonuclease/ATP-dependent helicase WRN (Homo sapiens), Q14191. actives 0.46% (n = 360,000). Potency, µM (highest dose often 114 µM), inactives show at the top dose activity change, negative = inhibition, hits mostly inhibitors. WRN helicase unwinding, fluorescent forked duplex, kinetic; also: % is scaled to controls: 0 for no effect and ±100 for the full control effect; nearly all actives have a fitted effect of over 55% in size
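Kinetic red-fluorescence monitoring (525/598 nm) tracks WRN helicase activity after 100 nM fluorophore-quencher forked duplex and 2 mM ATP are added to 20 nM enzyme pretreated 15 min at room temperature with compound.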
RECQ1 inh-1 – qHTS Assay for Inhibitors of RecQ-Like Dna Helicase 1 (RECQ1); ATP-dependent DNA helicase Q1 (Homo sapiens), P46063; RECQ1 DNA unwinding, red fluorescence kinetic read; Potency, µM (doses to about 57.3 µM), for the others: top-dose activity, negative = inhibition, actives largely listed as inhibitors; actives 0.54% (n = 240,000); AID 2549, 2010;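 also: plate controls were vehicle for no effect and no enzyme for full effect; nearly all actives have a fitted effect of over 30% in size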
Target sequence (P46063 whole entry, looked up): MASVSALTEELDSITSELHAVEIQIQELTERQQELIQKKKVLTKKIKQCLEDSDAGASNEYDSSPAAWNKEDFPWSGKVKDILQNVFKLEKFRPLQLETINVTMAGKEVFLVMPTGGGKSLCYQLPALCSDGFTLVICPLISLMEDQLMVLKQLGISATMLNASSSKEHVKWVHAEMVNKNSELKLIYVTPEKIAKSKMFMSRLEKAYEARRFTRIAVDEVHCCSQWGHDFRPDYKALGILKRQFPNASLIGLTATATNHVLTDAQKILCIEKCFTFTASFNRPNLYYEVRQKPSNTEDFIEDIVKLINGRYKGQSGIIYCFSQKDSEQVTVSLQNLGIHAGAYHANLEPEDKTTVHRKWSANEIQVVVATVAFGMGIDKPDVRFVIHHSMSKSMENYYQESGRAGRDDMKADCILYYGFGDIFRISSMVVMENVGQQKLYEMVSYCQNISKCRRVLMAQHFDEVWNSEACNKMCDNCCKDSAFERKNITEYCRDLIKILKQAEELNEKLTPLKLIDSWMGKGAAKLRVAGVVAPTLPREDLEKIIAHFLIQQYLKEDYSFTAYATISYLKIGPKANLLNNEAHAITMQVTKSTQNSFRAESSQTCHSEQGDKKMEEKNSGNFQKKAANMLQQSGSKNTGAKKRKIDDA
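50 nM RECQ1T1 preincubated 15 min with compound in Tris pH 8.0 buffer with MgCl2, DTT, Tween-20 and 2.5 ug/ml poly(dI-dC); started with 200 nM TAMRA/BHQ-2 forked duplex and 2 mM ATP. Unwinding read as fluorescence (525/598 nm), two reads 2 h apart.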
FEN1 inh-1 – qHTS Assay for the Inhibitors of Human Flap endonuclease 1 (FEN1); Potency, µM (highest dose often 114 µM), for the others: top-dose activity change, negative = inhibition, hits mostly inhibitors; AID 588795, 2011; Recombinant FEN1 flap cleavage, fluorescence, 15 min; actives 0.35% (n = 390,000); also: % is scaled to controls: 0 for no effect and ±100 for the full control effect; nearly all actives have a fitted effect of over 65% in size
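Steps: FEN1 (10 nM) dispensed; compound added by pin tool; 15 min at room temperature; substrate added to 50 nM final; reads at 0 min and 15 min; data normalized and fitted (four-parameter Hill).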
BLM inh – qHTS Assay for Inhibitors of Bloom's syndrome helicase (BLM); RecQ-like DNA helicase BLM (Homo sapiens), P54132; recombinant BLM DNA unwinding, fluorescence dequenching; Potency, µM (highest dose often 56.1 µM), inactives show at the top dose activity change, negative = inhibition, hits mostly inhibitors; actives 0.2% (n = 350,000);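 also: plate controls were vehicle for no effect and no enzyme for full effect; nearly all actives have a fitted effect of over 35% in size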
RECQ1 conf – Confirmation qHTS Assay for Inhibitors of RecQ-Like Dna Helicase 1 (RECQ1); shares compounds with RECQ1 inh-1; RECQ1 helicase DNA unwinding, fluorescence; Potency, µM (titrated, usually from 229 µM), for the others: at the highest dose activity change, negative = inhibition, hits mostly inhibitors; actives 28% (n = 610); also: % is scaled to controls: 0 for no effect and ±100 for the full control effect; nearly all actives have a fitted effect of over 45% in size
ADP FP counter – Counterscreen for RECQ1 Inhibitors: ADP Fluorescence Polarization Displacement Assay | shares compounds with RECQ1 inh-1 | ADP fluorescence polarization displacement counterscreen | Potency, µM (series often up to 228 µM), inactives show top-dose activity change, negative = inhibition, usual class: inhibitors | actives 27% (n = 530); also: % is scaled to controls: 0 for no effect and ±100 for the full control effect; nearly all actives have a fitted effect of over 45% in size
RECQ1 inh-2 – Confirmation qHTS Assay for Inhibitors of RecQ-Like Dna Helicase 1 (RECQ1) - Round 2 Cherry Picks. shares compounds with RECQ1 inh-1. recombinant RECQ1 DNA unwinding, red fluorescence. actives 15% (n = 1,100). Potency, µM (titrated, usually from 119 µM), for inactives: at the highest dose activity, negative = inhibition, actives largely listed as inhibitors; also: % is scaled to controls: 0 for no effect and ±100 for the full control effect; nearly all actives have a fitted effect of over 50% in size
FEN1 inh-2 – qHTS Assay for the Inhibitors of FEN1: Confirmatory Assay for Cherry-picked Compounds; actives 79% (n = 880); AID 720498, 2013; FEN1 flap cleavage, TAMRA/BHQ2 fluorogenic DNA substrate; shares compounds with FEN1 inh-1; Potency, µM, most hits filed as inhibitors; also: nearly all actives have a fitted effect of over 60% in size
Numbers without * were called inactive; [ ] = another dose, or the depositor's remark. Calls follow the shape of the dose curve; as a rule, active = well fitted curve in the direction sought with a large enough effect; inconclusive = small, poorly fitted or top-dose-only effect, or another doubt; inactive = no such curve, though single readings can be large; an effect the other way counts as inactive or inconclusive. Potency is read from the fitted curve at half-maximal effect.

For Cc1cc(C(=O)CSc2nnc(-c3ccccc3F)o2)c(C)n1Cc1cccs1 the results were APE1 inh inconclusive, WRN inhibitor -7%, RECQ1 inh-1 inconclusive, FEN1 inh-1 3% and BLM inh -5%.
`COc1ccc2c(c1)O/C(=C\c1ccco1)C2=O` gave APE1 inh inconclusive, WRN inhibitor -17%, RECQ1 inh-1 inconclusive, FEN1 inh-1 -24%, BLM inh 3% and RECQ1 inh-2 -8%.
CCSc1ncc(Cl)c(C(=O)N(Cc2ccccc2Cl)C2CCS(=O)(=O)C2)n1 (centres undefined) was read as FEN1 inh-1 16% and BLM inh -2%.
For O=C(NCc1ccc2c(c1)OCO2)C1CCCN(S(=O)(=O)c2cccnc2)C1 (centres undefined) the results were APE1 inh 13%, WRN inhibitor 7%, RECQ1 inh-1 inconclusive, FEN1 inh-1 17%, BLM inh 1% and RECQ1 inh-2 -3%.
For O=C(COc1ccc2c(c1)CCC2)N1CCN(c2cccc(C(F)(F)F)c2)CC1 the results were APE1 inh inconclusive, WRN inhibitor 1%, RECQ1 inh-1 35µM*, FEN1 inh-1 -19%, BLM inh -6% and RECQ1 inh-2 -14%.
Screening O=C1c2cccc3cc([N+](=O)[O-])cc(c23)C(=O)N1CCN1CCCC1 returned APE1 inh inconclusive, WRN inhibitor 3%[11.6 µM], RECQ1 inh-1 inconclusive, FEN1 inh-1 14µM*, BLM inh 108%, RECQ1 inh-2 25µM* and FEN1 inh-2 11*.
`O=C(O)c1ccc(NS(=O)(=O)c2ccc3c(c2)C2C=CCC2C(c2ccccc2F)N3)cc1` (centres undefined) gave APE1 inh inconclusive, WRN inhibitor 35µM*, RECQ1 inh-1 inconclusive, FEN1 inh-1 40µM*, BLM inh 7%, RECQ1 inh-2 -14% and FEN1 inh-2 30*.
For C=CCOc1ccccc1/C=c1\sc2nc(=O)c(C)nn2c1=O the results were APE1 inh inconclusive, WRN inhibitor inconclusive, RECQ1 inh-1 inconclusive, FEN1 inh-1 -7%, BLM inh -8% and RECQ1 inh-2 inconclusive.
COc1ccc2nc(-c3ccco3)c(-c3ccco3)nc2c1 was read as APE1 inh 8.9µM*, WRN inhibitor 45µM*, RECQ1 inh-1 inconclusive, FEN1 inh-1 inconclusive, BLM inh 13µM* and RECQ1 inh-2 2%.
For Cc1ccc(/C=C/C(=O)c2nc3ccccc3[nH]2)cc1 the results were APE1 inh -6%, WRN inhibitor -9%, RECQ1 inh-1 10µM*, FEN1 inh-1 2%, BLM inh -21%, RECQ1 conf 2%[114 µM], ADP FP counter -14%[91.9 µM] and RECQ1 inh-2 -29%.
For CC(NC(=O)/C(=C/c1ccc2c(c1)OCO2)NC(=O)c1cccc([N+](=O)[O-])c1)C(=O)O (centres undefined) the results were APE1 inh 16%, WRN inhibitor -9%, RECQ1 inh-1 -5%, FEN1 inh-1 -1%, BLM inh -4%, RECQ1 conf 14% and ADP FP counter -15%.
`CC(=O)Nc1ccc(NC(=O)C(OC(=O)c2ccccc2)C(OC(=O)c2ccccc2)C(=O)O)cc1` (centres undefined) gave APE1 inh 2%, WRN inhibitor -7%, RECQ1 inh-1 -5%, FEN1 inh-1 -1%, BLM inh -3%, RECQ1 conf 17% and ADP FP counter inconclusive.
Screening CNc1ccc(/C=C/c2ccccc2)cc1 returned FEN1 inh-1 -8%.
`O=C(COC(=O)CCC(=O)c1ccc(Cl)cc1)NCc1ccco1` gave APE1 inh inconclusive, WRN inhibitor inconclusive, RECQ1 inh-1 inconclusive, FEN1 inh-1 -3%, BLM inh 2% and RECQ1 inh-2 inconclusive.
Screening N/C(=N\NC(=O)c1ccccc1Cl)c1cc2ccccc2oc1=O returned APE1 inh 4%, WRN inhibitor -5%, RECQ1 inh-1 28µM*, FEN1 inh-1 -10%, BLM inh -7% and RECQ1 inh-2 -6%.
Screening COc1ccc(-c2nnc(SCC(=O)Nc3ccc(C(C)=O)cc3)nc2-c2ccc(OC)cc2)cc1 returned FEN1 inh-1 5% and BLM inh -1%.
`O=C(NN1C(=O)/C(=C/c2cccs2)SC1=S)c1cccnc1` gave APE1 inh -2%, WRN inhibitor -10%, RECQ1 inh-1 -1%, FEN1 inh-1 -3% and BLM inh -5%.
`Cc1c(Cl)cnc(NC(=O)COC(=O)c2ccc([N+](=O)[O-])s2)c1Cl` gave APE1 inh inconclusive, WRN inhibitor inconclusive, RECQ1 inh-1 28µM*, FEN1 inh-1 inconclusive, BLM inh -27%, RECQ1 inh-2 10µM* and FEN1 inh-2 8.5*.
O=C(CSc1nc2ccccc2c(=O)[nH]1)c1ccc(O)c(O)c1 was read as APE1 inh inconclusive, WRN inhibitor 14µM*, RECQ1 inh-1 8.9µM*, FEN1 inh-1 inconclusive, BLM inh -2%, RECQ1 conf inconclusive, ADP FP counter inconclusive and RECQ1 inh-2 16µM*.
For CCCCOc1ccc(C2=NC(c3ccncc3)=Nc3ccc(Br)cc3N2)cc1 the results were FEN1 inh-1 -16% and BLM inh -4%.
For O=C(O)CC(NC(=O)COc1ccc(Cl)cc1Cl)C(=O)O (centres undefined) the results were APE1 inh 2%, WRN inhibitor 1%, RECQ1 inh-1 15%, FEN1 inh-1 -9%, BLM inh 1%, RECQ1 conf 15% and ADP FP counter 5%.
